From PubChem BioAssay (Tox21) come the findings set out here.

A number with no mark means an inactive call. Inconclusive results are not listed. Calls of active or inactive are those of the source. Calls come from the whole dose curve; as a rule, active = well fitted curve in the direction sought with a large enough effect in the repeat runs; inconclusive = weak or mixed curves; inactive = no such curve, though single readings can be large; an effect the other way counts as inactive or inconclusive.

Test [1] is described as follows: qHTS RealTime-Glo MT Cell Viability Assay in HEK293 cells - 16 hour (AID 1224872). Note: top concentration of the series differs between compounds; nearly all actives have a fitted effect of over 50% in size. Put shortly: (§1)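 Assay medium contained NanoLuc luciferase plus cell-permeant prosubstrate, added with HEK293 cells at 600 cells/well. After 5 h at 37 C/5% CO2 compounds were added; plates stayed at 37 C for 40 h with serial luminescence reads.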
Test [2] can be described thus: qHTS RealTime-Glo MT Cell Viability Assay in HepG2 cells - 8 hour (AID 1224873). Note: nearly all actives have a fitted effect of over 55% in size. An outline of the steps: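 Real-time viability: cells seeded at 600 per well together with NanoLuc and cell-permeant prosubstrate, compounds added after 5 h incubation. Luminescence tracked at 0, 8, 16, 24, 32 and 40 h of exposure.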
A short description of test [3]: A CellTox Green Cytotoxicity Assay to monitor cytotoxicity in HepG2 cells - 16 hour (AID 1224876). Note: nearly all actives have a fitted effect of over 45% in size. An outline of the steps:
(§2)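 Nonlytic assay: viable cells exclude the dye, so fluorescence scales with cell death. HepG2 at 600 cells/well, compounds added after 5 h, signal read across 40 h.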

Test [4] can be described thus: qHTS RealTime-Glo MT Cell Viability Assay in HepG2 cells - 32 hour (AID 1224877). Note: nearly all actives have a fitted effect of over 55% in size. An outline of the steps: (§3)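 qHTS, HepG2, 600 cells/well, RealTime-Glo (NanoLuc + prosubstrate) added with cells; 5 h preincubation; DMSO compound addition; 37 C; luminescence at 0/8/16/24/32/40 h.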
Test [5] in a line: A CellTox Green Cytotoxicity Assay to monitor cytotoxicity in HepG2 cells - 24 hour (AID 1224878). Note: nearly all actives have a fitted effect of over 45% in size. An outline of the steps: as §2
Test [6] can be described thus: A CellTox Green Cytotoxicity Assay to monitor cytotoxicity in HepG2 cells - 40 hour (AID 1224879). Note: nearly all actives have a fitted effect of over 40% in size. Note: potency is the fitted concentration of half-maximal effect. An outline of the steps: as §2
A short description of test [7]: qHTS RealTime-Glo MT Cell Viability Assay in HEK293 cells - 0 hour (AID 1224880). Note: top concentration of the series differs between compounds; nearly all actives have a fitted effect of over 45% in size. Put shortly: (§4)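 Tox21 screen in HEK293 using RealTime-Glo MT chemistry, with cells and reagent co-dispensed. Luminescence proportional to viable cell number was captured at intervals during 40 h compound exposure at 37 C.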
The nature of test [8]: A CellTox Green Cytotoxicity Assay to monitor cytotoxicity in HEK293 cells - 32 hour (AID 1224881). Note: nearly all actives have a fitted effect of over 40% in size. An outline of the steps:
(§5)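 Seeding of HEK293 cells together with cytotoxicity dye preceded a 5 h incubation at 37 C/5% CO2. Test compounds in DMSO were then added and fluorescence monitored across 40 h.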

The nature of test [9]: A CellTox Green Cytotoxicity Assay to monitor cytotoxicity in HepG2 cells - 0 hour (AID 1224882). Note: nearly all actives have a fitted effect of over 35% in size. Put shortly: as §2
The nature of test [10]: A CellTox Green Cytotoxicity Assay to monitor cytotoxicity in HepG2 cells - 32 hour (AID 1224883). Note: nearly all actives have a fitted effect of over 50% in size. Note: potency is the fitted concentration of half-maximal effect. Put shortly: as §2
A short description of test [11]: A CellTox Green Cytotoxicity Assay to monitor cytotoxicity in HEK293 cells - 8 hour (AID 1224884). Note: nearly all actives have a fitted effect of over 35% in size. An outline of the steps: as §5
A short description of test [12]: qHTS RealTime-Glo MT Cell Viability Assay in HepG2 cells - 16 hour (AID 1224885). Note: nearly all actives have a fitted effect of over 50% in size. Put shortly:
as §3

Test [13] can be described thus: qHTS RealTime-Glo MT Cell Viability Assay in HEK293 cells - 24 hour (AID 1224886). Note: top concentration of the series differs between compounds; nearly all actives have a fitted effect of over 50% in size. Put shortly:
as §1

The nature of test [14]: qHTS RealTime-Glo MT Cell Viability Assay in HEK293 cells - 8 hour (AID 1224887). Put shortly:
as §4

A short description of test [15]: A CellTox Green Cytotoxicity Assay to monitor cytotoxicity in HEK293 cells - 16 hour (AID 1224888). Note: nearly all actives have a fitted effect of over 35% in size. An outline of the steps: as §5
The nature of test [16]: qHTS RealTime-Glo MT Cell Viability Assay in HepG2 cells - 0 hour (AID 1224889). Note: nearly all actives have a fitted effect of over 50% in size. An outline of the steps:
as §3

Test [17] is described as follows: A CellTox Green Cytotoxicity Assay to monitor cytotoxicity in HepG2 cells - 8 hour (AID 1224890). Note: nearly all actives have a fitted effect of over 45% in size. An outline of the steps: as §2
Test [18] in a line: qHTS assay to identify small molecule antagonists of the estrogen receptor alpha (ER-alpha) signaling pathway using the BG1 cell line in the presence of 0.1 nM 17-beta-estradiol - cell viability counter screen (AID 1259241). Note: nearly all actives have a fitted effect of over 40% in size. An outline of the steps: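 The cell line endogenously expresses full-length ER-alpha and carries four EREs driving luciferase. Cells are cultured 5 days hormone-free, treated 22 hr with compounds and 0.1 nM estradiol, then viability is read by fluorescence.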

Test [19] can be described thus: qHTS RealTime-Glo MT Cell Viability Assay in HEK293 cells - 40 hour (AID 1224874). Note: nearly all actives have a fitted effect of over 50% in size. The following applies: RealTime-Glo luminescence; max response: active compounds read low. An outline of the steps: as §4
Test [20] can be described thus: A CellTox Green Cytotoxicity Assay to monitor cytotoxicity in HEK293 cells - 24 hour (AID 1224875). Put shortly:
as §5
% is set by controls: 0 for no effect and ±100 for the full control effect.

Turning to `CN1CCN(CC(=O)N2c3ccccc3C(=O)Nc3cccnc32)CC1`, the activity change, negative = cytotoxicity in test [1] was 13.3% [at 6.97 µM]; in [7], 7.23% [at 6.97 µM]; in test [13], 6.44% [at 6.97 µM]; in test [14], 17.8% [at 6.97 µM]; in test [16] it was 2.23% [at 6.97 µM]; in test [18], 5.03% [at 8.39 µM]. For the same molecule, the viability change, negative = cytotoxic in test [2] was 0.562% [at 6.97 µM]. Besides, the cytotoxicity increase is -11.9% [at 6.97 µM] in [3]; -15.8% [at 6.97 µM] in [6]; -2.73% [at 6.97 µM] in test [8]; -13% [at 6.97 µM] in test [10]; -1.13% [at 6.97 µM] in test [11]; -13.9% [at 6.97 µM] in test [17]. The figures for the activity change, negative = cytotoxic in [4] and in test [12] were 1.53% [at 6.97 µM] and 0.498% [at 6.97 µM], respectively. In addition, the values for the cytotoxicity in test [5] and in test [9] were -12.6% [at 6.97 µM] and -13.6% [at 6.97 µM], respectively. Further, the activity change in test [15] is -1.08% [at 6.97 µM].

On to `CCCCCCCCC1CCC(=O)O1` (configuration not stated), for which the call in test [2], in test [20], in test [3], in test [4], in test [5] and in test [9] was inactive. Besides, the molecule was called inactive in test [12], in [15] and in test [17]. For the same molecule, the max response in test [19] was -1.86%. The Potency result in test [6], in test [7], in [8], in test [10], in test [11] and in test [13] was “inactive” each time. For the same molecule, the Potency entry in [14], in test [16] and in test [18] was “inactive” throughout.

On to `O=C1c2ccccc2C(=O)N1CCl`, for which the molecule was classed as inactive in test [2], in [20], in test [3], in test [4], in test [5] and in test [9]. In addition, the molecule was called inactive in [15] and in test [17]. The max response in test [19] is 1.28%. For the same molecule, the Potency result in test [6], in test [7], in test [8], in test [10], in test [11] and in test [13] was “inactive” each time. For the same molecule, the Potency entry in [14], in test [16] and in test [18] was “inactive” each time.

In the case of `CCO[Si](CCCS)(OCC)OCC`, the call in test [2], in test [20], in test [3], in [4], in test [5] and in test [9] was inactive. Moreover, the molecule was classed as inactive in [12] and in [17]. In addition, in [19], the max response is 16.1%. For the same molecule, the Potency entry in test [6], in test [7], in test [8], in test [10], in test [16] and in test [18] was “inactive” in each case.

Consider `COc1cc(N)ccc1C`, for which the molecule was called inactive in test [2], in [20], in test [3], in test [4], in test [5] and in test [9]. Besides, the molecule was called inactive in [15] and in test [17]. Also, the max response in test [19] was 8.05%. The Potency result in [6], in [7], in test [8], in test [10], in test [11] and in test [13] was “inactive” in each case. For the same molecule, the Potency entry in test [14], in test [16] and in test [18] was “inactive” throughout.

As for `Nc1ccc2cc(S(=O)(=O)O)cc(O)c2c1`, the Potency result in test [1], in test [6], in [8], in test [10], in test [11] and in [13] was “inactive” in each case. Also, the Potency entry in [14] and in [16] was “inactive” throughout. In addition, the molecule was classed as inactive in test [2], in test [20], in test [4], in [9], in test [12] and in test [15]. In addition, in [17], the outcome was inactive.

With `CCCC/C=C/C=C\C=O`, the Potency result in test [1], in test [6], in test [7], in [8], in test [10] and in test [11] was “inactive” in each case. In addition, the Potency result in test [13], in test [14] and in test [18] was “inactive” in each case. Further, the molecule was called inactive in [2], in test [4], in [5], in test [9], in test [12] and in [15].

As for `Cc1ccccc1C(=O)Nc1ccc(C(=O)N2CCCC(N(C)C)c3ccccc32)cc1` (configuration not stated), the Potency entry in test [1], in test [7], in test [8], in test [14], in test [16] and in test [18] was “inactive” in each case. Also, the molecule was called inactive in [2], in test [3], in [4], in test [9], in test [12] and in test [15]. In addition, the outcome in test [17] was inactive. Moreover, the Potency is 6.74 µM (active) in test [6] and 7.56 µM (active) in test [10].

Turning to `O=S(=O)(O)c1cc(O)c2ccc(Nc3ccccc3)cc2c1`, the Potency entry in test [1], in [6], in test [7], in test [8], in test [10] and in test [13] was “inactive” in each case. Moreover, the Potency entry in test [14] and in test [18] was “inactive” throughout. For the same molecule, the outcome in test [2], in test [20], in test [3], in test [4], in test [9] and in test [12] was inactive. In test [15], the result was inactive.

Regarding `O=C(O)c1cc(Cl)cc([N+](=O)[O-])c1Cl`, the molecule was called inactive in test [2], in [20], in test [3], in test [4], in [5] and in test [9]. The molecule was classed as inactive in [12], in test [15] and in test [17]. The max response in test [19] was 21%. In addition, the Potency result in [6], in test [7], in [8], in test [10], in test [11] and in test [13] was “inactive” in each case. Moreover, the Potency entry in test [14], in test [16] and in [18] was “inactive” each time.

In the case of `COc1nccnc1NS(=O)(=O)c1ccc(N)cc1`, the Potency result in test [1], in test [6], in [7], in [8], in [10] and in [11] was “inactive” each time. For the same molecule, the Potency entry in [13], in [14], in [16] and in [18] was “inactive” in each case. Also, the outcome in test [2], in [20], in test [4], in test [9], in test [12] and in test [15] was inactive. In addition, the molecule was called inactive in [17].

In the case of `NCCS`, the Potency result in test [1], in test [6], in [7], in test [8], in [10] and in [13] was “inactive” each time. Besides, the Potency result in test [14] and in test [18] was “inactive” each time. The molecule was called inactive in test [2], in test [20], in test [4], in test [5], in [9] and in [12]. For the same molecule, the molecule was classed as inactive in test [15] and in test [17].

`Nc1ccc(S(=O)(=O)Nc2ccc(Cl)nn2)cc1`: the molecule was called inactive in test [2], in test [20], in test [3], in [4], in test [5] and in test [9]. The molecule was called inactive in [12], in [15] and in test [17]. For the same molecule, the max response in test [19] is -0.389%. For the same molecule, the Potency result in test [6], in [7], in test [8], in [10], in test [11] and in test [13] was “inactive” in each case. Besides, the Potency result in test [14], in test [16] and in test [18] was “inactive” in each case.

Consider `CO[C@@H]1[C@@H](OC(N)=O)[C@@H](O)[C@H](Oc2ccc3c(O)c(NC(=O)c4ccc(O)c(CC=C(C)C)c4)c(=O)oc3c2C)OC1(C)C`, for which the molecule was called inactive in test [2], in test [20], in test [3], in test [4], in test [5] and in [9]. For the same molecule, the molecule was called inactive in [12] and in [15]. For the same molecule, the max response in [19] is 7.28%. Further, the Potency entry in [6], in [7], in test [8], in [10], in test [11] and in test [13] was “inactive” each time. The Potency entry in [14], in [16] and in [18] was “inactive” in each case.
